# According to PubChem BioAssay (NCI):
# This is part of a sample that, as a whole, favours compounds with a hit. Of some 83,000 tested, about 20% had one in any assay.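 Step 1: grow cells in 96-well plates. Step 2: add test compound at a single concentration. Step 3: incubate 48 h. Step 4: record percent growth.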 Unmarked numbers belong to inactive results. The source made the active and inactive calls. The calls were made as follows: active = growth percent below 10; inactive = the rest.
# Key:
# Assay in all cases: NCI-60 one-dose screen, 48 h (100 = growth as untreated, 0 = no growth, -100 = all killed)
# Conditions in all cases: 10 µM unless noted
# [1] = tested on: SK-MEL-2 melanoma
# [2] = tested on: EKVX NSCLC
# [3] = tested on: SN12C renal
# [4] = tested on: UO-31 renal
# [5] = tested on: TK-10 renal
# [6] = tested on: ACHN renal
# [7] = tested on: CAKI-1 renal
# [8] = tested on: A498 renal
# [9] = tested on: CCRF-CEM leukemia
# [10] = tested on: MOLT-4 leukemia
# [11] = tested on: SR leukemia
# [12] = tested on: RPMI-8226 leukemia
# [13] = tested on: OVCAR-8 ovarian
# [14] = tested on: OVCAR-5 ovarian
# [15] = tested on: OVCAR-4 ovarian
# [16] = tested on: SK-OV-3 ovarian
# [17] = tested on: IGROV1 ovarian
# [18] = tested on: OVCAR-3 ovarian
# [19] = tested on: HS 578T breast
# [20] = tested on: NCI/ADR-RES ovarian
Compound,growth [1],growth [2],growth [3],growth [4],growth [5],growth [6],growth [7],growth [8],growth [9],growth [10],growth [11],growth [12],growth [13],growth [14],growth [15],growth [16],growth [17],growth [18],growth [19],growth [20]
Nc1cccc(NC(=O)C(=O)Nc2cccc(N)c2)c1,97.6%,94%,88.6%,84.4%,122%,85.8%,78.1%,89.6%,97.9%,98.1%,115%,88.1%,94.8%,94.5%,126%,117%,75.7%,101%,89.8%,93.1%
O=C1C=CC(=O)N1c1ccc(Cc2ccc(N3C(=O)C=CC3=O)cc2)cc1,112%,109%,96.1%,81.9%,92.4%,94.1%,65.7%,91.2%,89.5%,21.8%,92.6%,81.6%,103%,86.4%,201%,101%,89.7%,125%,94.7%,99.4%
Cn1c2ccccc2c2c3[nH]c(=O)[nH]c(=O)c3c3c4ccccc4n(C)c3c21,67%,29%,33.7%,11.8%,36.4%,7.31% (active),41.5%,-4.05% (active),52.9%,49.4%,13.7%,33.1%,31.3%,23.8%,-10.1% (active),48.6%,22.5%,4.89% (active),-7.29% (active),32.2%
CC/C=C\C[C@H](O)C/C=C1/C(=O)C=C[C@@H]1C/C=C\CCCC(=O)NC(C)C,28.8%,28.4%,-11.1% (active),-61.8% (active),-0.347% (active),-82.5% (active),-0.696% (active),98.5%,-13% (active),-17.7% (active),-24.9% (active),-5.29% (active),-12.5% (active),41.6%,35.6%,21.4%,14.8%,-6.93% (active),46.6%,15.9%
CS(=O)CCCCCN=C=S (configuration not stated),6.73% (active),12.8%,-17% (active),1.81% (active),-27.7% (active),-45.5% (active),-15.3% (active),-25.9% (active),-7.32% (active),-13% (active),-13.9% (active),5.22% (active),-8.89% (active),11.6%,21.4%,8.97% (active),7.98% (active),-20.4% (active),11.6%,1.36% (active)
COc1ccc(-c2nn(-c3ccccc3)cc2/C=C/C(=O)OCc2cn(-c3ccc(F)c(Cl)c3)nn2)cc1,86.9%,101%,80.1%,43%,118%,83.3%,79.2%,77.3%,101%,71.2%,88.3%,75.2%,80.1%,106%,66.9%,85.3%,86.2%,68.2%,88%,73.9%
CC(C)C1=C[C@@]23CC[C@@H]4[C@](C)(CCC[C@@]4(C)C(=O)OCC#CCN4CCCC4)[C@H]2C[C@@H]1[C@H]1C(=O)OC(=O)[C@H]13,97.1%,86.4%,93.2%,78.3%,101%,95.9%,83.6%,78.5%,85.7%,93.9%,92%,80.3%,115%,97.3%,92%,90.5%,81.9%,94.2%,99.2%,99.3%
Cc1cc(N/N=C/c2nc(-c3ccc(Cl)cc3)oc2C)c2cc(Cl)ccc2n1,104%,92%,-5.24% (active),21.2%,30.5%,63.4%,90.2%,86.9%,-24.3% (active),-20.7% (active),-6.42% (active),-35.5% (active),10.4%,87.2%,-84.5% (active),100%,66.3%,-34.3% (active),73.1%,18%
CNc1nc(C)c(-c2nc(Nc3cccc(S(N)(=O)=O)c3)ncc2F)s1,-50.9% (active),4.38% (active),-17.2% (active),1.38% (active),-2.07% (active),2.7% (active),14.8%,-38.8% (active),-2.73% (active),-26.9% (active),-18.5% (active),2.6% (active),8.76% (active),3.14% (active),29.2%,8.56% (active),4.94% (active),10.2%,3.64% (active),5.57% (active)
CCCCCCNC(=O)Oc1ccc(/C(=C(\C)c2ccccc2)c2ccc(OCCN(CC)CC)cc2)cc1,86.6%,90.5%,73%,28.8%,76.1%,88.1%,77%,81.7%,40.5%,20.3%,1.65% (active),22.1%,63.5%,76.9%,64.4%,74.3%,59.2%,66.9%,36.4%,70.6%
CCN(CC)c1ccc(/C=C/C2=[N+](C)c3ccccc3C2(C)C)cc1,-1.48% (active),0.0796% (active),1.41% (active),22.1%,28.7%,-1.03% (active),-8.77% (active),50.7%,7.5% (active),15.1%,28.1%,-20.9% (active),24.7%,34.7%,40.6%,-0.178% (active),18.6%,5.97% (active),27%,84.8%
c1ccc2c(Nc3cccc4ccccc34)cccc2c1,38.6%,78.1%,58.8%,41.3%,81.3%,79.1%,40.3%,81.2%,59.8%,30.5%,31.6%,68.3%,65.7%,103%,86%,59.5%,56.8%,43.8%,62.6%,29.8%
COc1ccc(C2c3ccc4ccccc4c3Oc3ncnc(N)c32)cc1 (configuration not stated),71.9%,45.9%,96%,55.9%,113%,81.3%,50%,75.2%,89.2%,83.4%,46%,86%,92.8%,97.9%,89%,62.1%,64.3%,88%,82.2%,74.7%
COc1ccc(-c2cc(-c3cccnc3)nc3sc4c(=O)n(-c5ccc(C)cc5)cnc4c23)cc1OC,108%,86.4%,92.2%,82%,111%,88.1%,76.3%,91%,105%,97.4%,96.1%,97.6%,101%,86.7%,92.3%,99.2%,106%,98.8%,87.2%,103%
O=C1/C(=C/c2ccccc2)CN(CCC(=O)N2C/C(=C\c3ccccc3)C(=O)/C(=C/c3ccccc3)C2)C/C1=C\c1ccccc1,92.1%,63.6%,68.3%,47.7%,98.5%,62.1%,61.7%,60.8%,9.77% (active),29.5%,16.5%,-18.8% (active),16.9%,91%,67.8%,51.3%,70.6%,32.8%,58.1%,76.1%
Cc1ccc(-c2nc(/C=N/Nc3cc(C)nc4ccc(Cl)cc34)c(C)o2)cc1,95.1%,-41.2% (active),-81.2% (active),-99.7% (active),-54.8% (active),-100% (active),-63.6% (active),67.6%,-51.3% (active),-31.3% (active),0.444% (active),-48.6% (active),-88.6% (active),-65.4% (active),-90.8% (active),96.3%,-69.7% (active),-80.8% (active),-42.8% (active),-37.7% (active)
CC(C)Oc1nc2c(c(=O)n(C)c(=O)n2C)n1C,107%,103%,108%,91.3%,95.3%,101%,100%,106%,95.3%,94.4%,104%,105%,103%,106%,115%,102%,102%,110%,116%,98.1%
C=C1C(=O)O[C@H]2[C@H]1CC/C(Cn1cc(Cn3ccc4cc(Cl)ccc43)nn1)=C\CC[C@@]1(C)O[C@@H]21,18.1%,42.4%,19.4%,-100% (active),-24.7% (active),-97.8% (active),3.92% (active),45%,-27.1% (active),-22.1% (active),-27% (active),-42.3% (active),-38.8% (active),69.5%,14.3%,85.9%,2.27% (active),-91.2% (active),52.1%,50.6%
O=C1c2cccnc2C(=O)c2c1c(C(=O)OCCN1CCOCC1)c1ccccn21,7.23% (active),13.1%,-30.4% (active),-26.7% (active),-6.05% (active),7.94% (active),14.4%,-30.4% (active),8.9% (active),-16.2% (active),-10.1% (active),10.1%,9.13% (active),-9.33% (active),24.2%,-0.946% (active),1.32% (active),-6.91% (active),30.3%,5.58% (active)
COc1cc2c(c(OC)c1OC)-c1ccc(N=NC(N)=S)c(=O)cc1[C@@H](NC(C)=O)CC2,-10.1% (active),52.4%,37%,60.9%,19%,65.8%,64.4%,-10.9% (active),15%,20%,15%,30.8%,1.13% (active),48.5%,33.5%,12.1%,5.37% (active),-52.2% (active),24.2%,82.1%
CCN(CC)CCCC(C)NCCCNc1cccc2cccnc12 (configuration not stated),112%,101%,86.5%,72.2%,97.7%,108%,98.4%,81.8%,96.9%,94.1%,91%,96.9%,91.9%,125%,83.2%,89.2%,99.7%,89.8%,105%,92.3%
O=C(CN1CCN(c2cc3c(cc2F)c(=O)c(C(=O)O)cn3C2CC2)CC1)Nc1cc(=O)[nH]c(=O)[nH]1,107%,92%,97.7%,79.7%,100%,100%,95.4%,100%,109%,102%,102%,108%,101%,96.4%,113%,110%,96.4%,113%,95.6%,102%
C(=N\Nc1nnn(Cc2ccccc2)n1)/c1ccccc1,34%,57.6%,67.5%,61.2%,76.6%,67.2%,95.2%,38.2%,35%,38.2%,17.2%,31.2%,39.8%,93.1%,79.4%,35.9%,50.4%,-38.1% (active),36.5%,-0.167% (active)
NS(=O)(=O)N(c1cc(C(F)(F)F)cc(C(F)(F)F)c1)C1CCN(Cc2ccc(F)cc2)CC1,74.2%,72.2%,42.2%,35.6%,81.4%,75.2%,62.5%,76.3%,64%,39%,-35.1% (active),28.1%,73.2%,90.9%,72.4%,87.9%,61.9%,60%,84%,51.3%
O=C1c2ccccc2-c2nccc3cc(Cl)nc1c23,22.2%,-17.3% (active),-30.7% (active),-18.5% (active),61.1%,-46.4% (active),32.9%,90.2%,19.4%,26%,-27.8% (active),4.08% (active),51.1%,96.5%,-96.4% (active),97.5%,0.315% (active),-87.3% (active),-7.62% (active),69%
Cc1ccc(SCN2CCN(c3cccc(Cl)c3)CC2)cc1,102%,90.2%,75.6%,86.6%,97.7%,104%,70.7%,85.5%,38.7%,83.4%,91.7%,164%,110%,112%,108%,111%,80.4%,106%,111%,98.9%
Cn1c2c(Cl)c(Cl)ccc2c2ccn3c(=O)c4ccccc4nc3c21,107%,80.8%,104%,70.1%,162%,93%,89.1%,120%,80.8%,94.7%,75.9%,98.8%,95.5%,96.8%,92.1%,88.9%,–,113%,103%,99.4%
CC(=O)OC1Oc2cc(C)c(C)cc2-c2oc(=O)c(-c3cc4ccc(N(C)C)cc4oc3=O)cc21 (configuration not stated),92.4%,41.5%,84.2%,51.4%,89.6%,103%,65.4%,57.8%,54.9%,-17.4% (active),-41.6% (active),29.4%,75.9%,86.4%,89.8%,78.2%,–,94.1%,112%,64.7%
C/C(Cc1ccc(Cl)cc1)=C(\c1ccc(OCCN2CCCCCC2)cc1)c1ccc(OC(=O)Cc2ccccc2)cc1,90.6%,90.2%,68.7%,44.6%,86.7%,85.2%,79.4%,92.5%,57.2%,24.4%,1.29% (active),33%,72.1%,73.8%,85%,90.6%,44.9%,69.6%,–,72.4%
